Drawing on PubChem BioAssay, this text covers z-score and composite z-score for eight molecules.

Assay [1] can be described thus: optical density shifts of acrAB sulA E. coli – strain DRC41, OD650, 48 h, E. coli filamentation inducer project, primary screen (AID 1152).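 Further: E. coli MC1000 strain DRC41 lacking acrAB efflux pump and sulA.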 The note with it: higher = more signal, called active from +8 up or from −8 down.
The nature of assay [2]: probe aLefty1 binding on compound microarray – biochemical, small-molecule microarray, 635/667 nm fluorescence, primary screen (AID 1153).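 Further: score merges spot fluorescence with signal-to-noise ratio from the scanned slide images.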 The note with it: higher = more signal.
Assay [3] can be described thus: plasmodial surface anion channel blockers, osmotic lysis – cell-based, P. falciparum Indochina, OD700, 1 h, primary screen (AID 1154). The note with it: P. falciparum Indochina infected RBC osmotic lysis, higher = more signal, called active from +8 up or from −8 down.
Assay [4] in a line: plasmodial surface anion channel blockers, osmotic lysis – cell-based, P. falciparum Indochina, OD700, 2 h, primary screen (AID 1155).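 Further: lysis reports solute entry through the parasite surface anion channel PSAC.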 The note with it: P. falciparum Indochina infected erythrocytes, higher = more signal, called active from +8 up or from −8 down.
A short description of assay [5]: changes in parasitized red cell lysis, either direction – P. falciparum Indochina, OD700, 3 h, PSAC antagonist project, primary screen (AID 1156). The conditions noted are these: P. falciparum-infected erythrocytes, osmotic lysis, higher = more signal, called active from +8 up or from −8 down.
A short description of assay [6]: plasmodial surface anion channel blockers, osmotic lysis – cell-based, P. falciparum Indochina, OD700, 18 h, primary screen (AID 1157). The conditions noted are these: P. falciparum Indochina infected erythrocytes, osmotic lysis OD700, 18 h; higher = more signal, called active from +8 up or from −8 down.
A short description of assay [7]: S6 kinase pathway phospho-S6 level changes – cell-based, A549, cytoblot, luminescence, serum-stimulated, primary screen (AID 1158).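 Further: serum-stimulated A549 lung adenocarcinoma cells; signal is phosphorylated S6 detected by cytoblot immunostaining with HRP secondary.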 The conditions noted are these: 5 h, higher = more signal.
Assay [8] concerns the target NADPH oxidase 2 (Homo sapiens) (UniProt P04839). Kind of assay: compounds shifting NOX2 Amplex Red fluorescence – cell-based, HEK293-NOX2, PMA-stimulated, NOX inhibitor project, primary screen (AID 1159). Further: test concentration not given here. The note with it: 45 min, higher = more signal, called active from +8 up or from −8 down.
Assay [9] deals with NADPH oxidase 4 (Homo sapiens) (UniProt Q9NPH5). The assay can be described thus: compounds shifting NOX4 Amplex Red fluorescence – cell-based, HEK293-NOX4, tetracycline-induced, NOX inhibitor project, primary screen (AID 1160). The note with it: HEK293-NOX4, Amplex Red H2O2 fluorescence, 45 min; higher = more signal, called active from +8 up or from −8 down.
Chain of NADPH oxidase 4 (Homo sapiens) (Q9NPH5 whole entry, looked up): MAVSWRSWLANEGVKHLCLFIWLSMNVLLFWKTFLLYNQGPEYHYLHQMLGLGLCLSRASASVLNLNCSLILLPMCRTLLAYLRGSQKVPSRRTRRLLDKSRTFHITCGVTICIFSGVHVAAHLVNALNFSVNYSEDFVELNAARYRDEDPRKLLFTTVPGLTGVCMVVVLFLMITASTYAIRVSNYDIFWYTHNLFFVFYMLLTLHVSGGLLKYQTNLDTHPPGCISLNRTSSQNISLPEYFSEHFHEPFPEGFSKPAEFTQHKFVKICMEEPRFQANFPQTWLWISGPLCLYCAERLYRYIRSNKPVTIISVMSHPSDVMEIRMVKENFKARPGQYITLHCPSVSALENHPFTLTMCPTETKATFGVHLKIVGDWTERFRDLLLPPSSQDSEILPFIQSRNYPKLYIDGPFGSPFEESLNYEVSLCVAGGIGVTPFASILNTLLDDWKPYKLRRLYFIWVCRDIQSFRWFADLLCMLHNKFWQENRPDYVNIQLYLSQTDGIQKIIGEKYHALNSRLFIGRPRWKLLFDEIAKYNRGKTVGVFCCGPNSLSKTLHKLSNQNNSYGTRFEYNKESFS
The target in assay [10] is NADPH oxidase 5 (Homo sapiens) (UniProt Q96PH1). The assay can be described thus: compounds shifting NOX5 Amplex Red fluorescence – cell-based, HEK293-NOX5, NOX inhibitor project, primary screen (AID 1161). The note with it: HEK293-NOX5, ionomycin, 45 min, higher = more signal.
Chain of NADPH oxidase 5 (Homo sapiens) (Q96PH1 whole entry, looked up): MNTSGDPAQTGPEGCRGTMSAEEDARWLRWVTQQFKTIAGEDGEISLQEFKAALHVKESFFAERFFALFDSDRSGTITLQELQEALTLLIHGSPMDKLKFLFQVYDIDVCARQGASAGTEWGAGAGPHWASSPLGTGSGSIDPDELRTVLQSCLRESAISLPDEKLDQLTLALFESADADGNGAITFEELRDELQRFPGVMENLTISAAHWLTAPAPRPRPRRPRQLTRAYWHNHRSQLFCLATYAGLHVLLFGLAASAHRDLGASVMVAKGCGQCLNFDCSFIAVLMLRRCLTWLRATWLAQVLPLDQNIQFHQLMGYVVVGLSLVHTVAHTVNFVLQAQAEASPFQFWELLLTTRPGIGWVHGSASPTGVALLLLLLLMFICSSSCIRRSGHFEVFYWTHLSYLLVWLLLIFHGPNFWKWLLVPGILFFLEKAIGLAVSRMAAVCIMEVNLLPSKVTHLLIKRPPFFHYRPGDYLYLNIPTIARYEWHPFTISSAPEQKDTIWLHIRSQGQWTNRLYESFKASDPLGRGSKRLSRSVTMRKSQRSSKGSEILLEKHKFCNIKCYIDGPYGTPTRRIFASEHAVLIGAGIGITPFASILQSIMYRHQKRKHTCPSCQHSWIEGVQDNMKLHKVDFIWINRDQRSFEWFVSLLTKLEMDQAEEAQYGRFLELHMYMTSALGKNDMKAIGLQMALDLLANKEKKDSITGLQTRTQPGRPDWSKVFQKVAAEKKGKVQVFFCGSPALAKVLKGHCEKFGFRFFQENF
Assay [11] in a line: compound effects on lung adenocarcinoma cell viability – A549, calcein-AM fluorescence, 48 h, basal, profiling panel (AID 1162). Further: test concentration not given here. The conditions noted are these: higher = more signal.
Assay [12] can be described thus: compound effects on differentiated 3T3-L1 adipocyte viability – cell-based, 3T3-L1 adipocytes, calcein-AM fluorescence, 48 h, basal, profiling panel (AID 1163). Further: test concentration not given here. The note with it: 3T3-L1 adipocytes viability, higher = more signal.
Assay [13] is described as follows: compound effects on hepatocellular carcinoma cell viability – HepG2, calcein-AM fluorescence, 48 h, basal, profiling panel (AID 1164). Further: test concentration not given here. The note with it: higher = more signal.
Assay [14] in a line: compound effects on multiple myeloma cell viability – MM1S, calcein-AM fluorescence, 48 h, basal, profiling panel (AID 1165).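 Further: viability of MM1S multiple myeloma cells under basal unstimulated conditions; test concentration not given here.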 The note with it: higher = more signal.
A short description of assay [15]: calcein-AM signal in unstimulated myeloma cells – cell-based, calcein-AM fluorescence, 48 h, PK04 Diversity Set, profiling panel (AID 1166).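 Further: cells grown under basal conditions without added stimulus; test concentration not given here.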 The note with it: RPMI8226 myeloma viability, higher = more signal.
Assay [16] in a line: JC-1 mitochondrial signal, unstimulated HepG2 cells – cell-based, JC-1 fluorescence, 24 h, 100 nL compound, profiling panel (AID 1167). Further: test concentration not given here. The conditions noted are these: HepG2 mitochondrial potential, higher = more signal.
A short description of assay [17]: JC-1 mitochondrial signal, unstimulated adipocytes – cell-based, JC-1 fluorescence, 3T3-L1 adipocytes, 24 h, 100 nL compound, profiling panel (AID 1168). Further: test concentration not given here. The conditions noted are these: JC-1 mitochondrial fluorescence, higher = more signal, called active from +8 up or from −8 down.
Assay [18] can be described thus: JC-1 mitochondrial signal, unstimulated myeloma cells – cell-based, JC-1 fluorescence, RPMI8226, 24 h, 100 nL compound, profiling panel (AID 1169). Further: test concentration not given here. The conditions noted are these: JC-1 mitochondrial potential fluorescence, higher = more signal.
Assay [19] is described as follows: JC-1 mitochondrial signal, unstimulated MM1S myeloma – cell-based, JC-1 fluorescence, 24 h, 100 nL compound, profiling panel (AID 1170). Further: test concentration not given here. The conditions noted are these: MM1S mitochondrial potential, higher = more signal.
Assay [20] is described as follows: resazurin metabolic signal in A549 cells – cell-based, resazurin fluorescence, 24 h, PK04 Diversity Set, profiling panel (AID 1171). Further: test concentration not given here. The conditions noted are these: A549 viability, higher = more signal, called active from +8 up or from −8 down.

Each structure is given as a SMILES string. Activity calls are given as the source filed them.

Chain of NADPH oxidase 2 (Homo sapiens) (P04839 whole entry, looked up): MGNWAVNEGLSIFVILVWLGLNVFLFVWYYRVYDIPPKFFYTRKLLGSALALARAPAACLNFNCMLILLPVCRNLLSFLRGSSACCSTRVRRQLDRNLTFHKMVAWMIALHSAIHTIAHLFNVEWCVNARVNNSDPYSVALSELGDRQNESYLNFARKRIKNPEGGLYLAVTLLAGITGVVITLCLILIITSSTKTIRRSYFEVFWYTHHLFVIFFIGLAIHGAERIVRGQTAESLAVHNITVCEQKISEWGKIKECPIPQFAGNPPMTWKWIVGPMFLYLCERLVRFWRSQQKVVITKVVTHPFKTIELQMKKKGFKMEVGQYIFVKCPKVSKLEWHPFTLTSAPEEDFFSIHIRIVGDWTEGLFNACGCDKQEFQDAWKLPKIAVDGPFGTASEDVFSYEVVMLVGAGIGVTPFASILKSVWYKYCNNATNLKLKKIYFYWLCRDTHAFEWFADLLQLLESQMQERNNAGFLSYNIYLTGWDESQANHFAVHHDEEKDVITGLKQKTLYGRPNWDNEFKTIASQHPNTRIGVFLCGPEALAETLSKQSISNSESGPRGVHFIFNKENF

With `CC(CCN1CCCCc2nc(C)c(C)cc21)=NOC(C)CN1CCCc2nc(C)c(C)cc21` (stereo not given), the z-score in assay [1] is -1.7 (inactive); in assay [3] it was 1.6 (inactive); in assay [4], 0.549 (inactive); in assay [5] it was -0.19 (inactive); in assay [6], 0.488 (inactive); in [7], -0.569. In addition, the z-score in [8] is -1 (inactive); in assay [9], 0.11 (inactive); in assay [10] it was -1.79; in assay [11], -0.587; in assay [12] it was -0.315; in assay [13], -0.253. Also, the z-score in assay [14] was -2.66; in assay [15], -0.681; in assay [16], 0.346; in assay [17], -1.7 (inactive); in [18], 0.133; in assay [19] it was -0.269. Besides, the z-score in [20] was 0.37 (inactive). In addition, the composite z-score in [2] is 0.79.

As for `CO[C@@H]1COC(=O)CC=C[C@@H](C)[C@@H]2C=C[C@H](O)[C@@H](COC(=O)CCC[C@H]1C)O2`, the z-score was -0.457 (inactive) in [1]; -0.977 (inactive) in assay [3]; -1.66 (inactive) in assay [4]; -0.184 (inactive) in assay [5]; -2.26 (inactive) in assay [6]; 0.49 in [7]. The z-score in assay [8] was -0.521 (inactive); in assay [9] it was 0.319 (inactive); in assay [10], 0.312; in assay [11] it was 0.438; in assay [12] it was -0.717; in [13] it was -0.101. For the same molecule, the z-score in [14] is -0.567; in [15] it was 0.403; in [16] it was -0.016; in assay [17] it was -0.546 (inactive); in assay [18], -0.347; in [19], -1.23. Besides, the z-score in assay [20] is -0.165 (inactive). Also, the composite z-score in assay [2] came out at 0.425.

Regarding `Cc1ccc(S(=O)(=O)N[C@@H]2COC(=O)[C@H](C)COC(=O)CC=C[C@H]2C)cc1`, the z-score in assay [1] is -0.786 (inactive); in assay [3], 0.345 (inactive); in [4], 0.408 (inactive); in assay [5], 0.563 (inactive); in [6], -0.0893 (inactive); in assay [7] it was -0.648. Further, the z-score in assay [8] was -0.108 (inactive); in assay [9] it was 0.174 (inactive); in assay [10], 0.343; in [11], 0.449; in assay [12], 0.518; in [13], 0.53. The z-score was 0.228 in assay [14]; 0.274 in assay [15]; 0.539 in [16]; -0.0933 (inactive) in assay [17]; 1.06 in [18]; 0.34 in [19]. Moreover, the z-score in assay [20] was 0.317 (inactive). In addition, the composite z-score in assay [2] was -0.0493.

For `COC(=O)CC=C[C@@H](C)[C@@H](C=NO[C@@H](C)c1cc(-c2c(C)cc(C)cc2C)no1)OC`, the z-score was -1.45 (inactive) in assay [1]; 3.39 (inactive) in assay [3]; -0.032 (inactive) in [4]; 0.505 (inactive) in [5]; -1.37 (inactive) in assay [6]; 2.15 in assay [7]. Further, the z-score was -1.04 (inactive) in assay [8]; -0.771 (inactive) in [9]; -3.87 in assay [10]; -0.542 in assay [11]; 1.05 in assay [12]; -0.618 in assay [13]. Besides, the z-score in assay [14] was 0.0635; in assay [15], -0.466; in assay [16], -1.13; in [17], -0.613 (inactive); in assay [18], -0.549; in assay [19], -1.19. The z-score in assay [20] is 0.16 (inactive). For the same molecule, the composite z-score in [2] was 0.0004.

With `O=C1[C@H]2[C@H]3[C@H](O)[C@H](O)CC(=NO[C@@H]4O[C@H](CO)[C@@H](O)[C@H](O)[C@H]4O)[C@H]3CC[C@H]2C(=O)N1Cc1ccc2c(c1)OCO2`, the z-score was 0.614 (inactive) in assay [1]; 15.5 (active) in [3]; 2.09 (inactive) in assay [4]; 0.0435 (inactive) in assay [5]; 1.04 (inactive) in [6]; -0.438 in assay [7]. Besides, the z-score in assay [8] is -2.58 (inactive); in assay [9], 0.514 (inactive); in assay [10], 1.55; in [11], 1.26; in assay [12], -1; in assay [13], -0.254. The z-score is -0.19 in [14]; 0.0119 in assay [15]; -0.102 in assay [16]; 0.48 (inactive) in [17]; -0.0781 in assay [18]; -1.13 in assay [19]. Also, the z-score in assay [20] was 0.443 (inactive). For the same molecule, the composite z-score in assay [2] was determined as 0.122.

Regarding `COC(=O)CC=C[C@@H](C)[C@@H](C=NO[C@H](C)c1cn([C@@H]2COC[C@H]2O)nn1)OC`, the z-score is 0.319 (inactive) in assay [1]; 0.813 (inactive) in [3]; 0.499 (inactive) in assay [4]; 0.5 (inactive) in assay [5]; 0.415 (inactive) in assay [6]; 0.502 in assay [7]. The z-score was -0.0191 (inactive) in assay [8]; 0.488 (inactive) in [9]; -0.0693 in [10]; 0.947 in assay [11]; -0.0678 in assay [12]; 0.185 in assay [13]. For the same molecule, the z-score in [14] was 0.415; in assay [15], -0.507; in [16], 1.2; in assay [17] it was -0.39 (inactive); in [18], 0.146; in [19], -0.469. Besides, in assay [20], the z-score is -0.567 (inactive). Besides, the composite z-score in assay [2] is -0.0003.

As to `O=C(CS)NCCCCCNC(=O)[C@@H]1C[C@@H]2C(=O)N[C@@H](Cc3ccccc3)C(=O)N2[C@@H]1c1ccc(O)cc1`, the z-score in assay [1] was 0.942 (inactive); in assay [3] it was 10.1 (active); in assay [4] it was 1.07 (inactive); in assay [5] it was -0.676 (inactive); in assay [6], 0.325 (inactive); in [7], -0.205. Further, the z-score in assay [8] is 0.727 (inactive); in assay [9], -0.142 (inactive); in [10], 0.0233; in assay [11], 0.557; in assay [12], 0.239; in assay [13], 1.15. The z-score was 0.477 in [14]; 0.617 in assay [15]; -0.0506 in [16]; -0.325 (inactive) in assay [17]; 0.149 in [18]; -0.625 in [19]. In addition, in [20], the z-score was -0.181 (inactive). In assay [2], this molecule returned a composite z-score of 0.0839.

As for `CCCCCN1CC=CC23O[C@@H]4C=CCOC(=O)[C@@H]4[C@H]2C(=O)N(CCCCCCO)[C@@H]3C1=O` (stereo not given in full), the z-score is 0.191 (inactive) in [1]; 2.04 (inactive) in assay [3]; -0.0969 (inactive) in assay [4]; 0.748 (inactive) in assay [5]; 0.187 (inactive) in assay [6]; 0.0374 in assay [7]. Besides, the z-score was 1.24 (inactive) in assay [8]; -0.482 (inactive) in assay [9]; 1.73 in [10]; -0.262 in [11]; -0.0159 in assay [12]; 0.63 in assay [13]. Also, the z-score is 1.04 in assay [14]; -0.534 in assay [15]; -0.429 in [16]; -0.574 (inactive) in [17]; -0.343 in assay [18]; -0.414 in [19]. Also, in assay [20], the z-score was 0.444 (inactive). For the same molecule, in assay [2], the composite z-score was -0.103.
